PubChem BioAssay (NCI)
About 79,000 compounds went through this panel and 15% of them were active in at least one assay; those are over-represented in the sample as a whole. Values without a mark were called inactive. Calls of active or inactive are those of the source. Rule as the data show it: active = growth inhibition above about 70%; inactive = the rest.

Tests used:
[1] = NCI Yeast Anticancer Drug Screen. Data for the rad50 strain (AID 155);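 also: 0% = growth of vehicle-only cultures of the same strain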; conditions: S. cerevisiae rad50 strain growth inhibition, stronger effect = higher value
How it was run: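 A DNA repair-deficient yeast mutant serves as the test organism; compound-induced growth inhibition is calculated against vehicle-treated cells.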

[2] = NCI Yeast Anticancer Drug Screen. Data for the mec2-1 strain (AID 157); conditions: S. cerevisiae mec2-1 strain, stronger effect = higher value
How it was run: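 Each compound was tested on mec2-1 yeast, a strain altered in DNA damage repair or cell cycle control. Growth inhibition is reported relative to vehicle.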

[3] = NCI Yeast Anticancer Drug Screen. Data for the sgs1 mgt1 strain (AID 161);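 also: 0% = growth of cultures given vehicle only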; conditions: S. cerevisiae sgs1 mgt1 strain, stronger effect = higher value
How it was run: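 Test agents were incubated with a DNA-repair-mutant yeast strain. Growth was then read and compared against vehicle-treated controls.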

[4] = NCI Yeast Anticancer Drug Screen. Data for the cln2 rad14 strain (AID 165);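 also: 0% = growth equal to vehicle treated cultures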; conditions: S. cerevisiae cln2 rad14 strain, stronger effect = higher value
How it was run: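 Test compounds were added to cln2 rad14 yeast cultures; inhibition of growth was then determined by comparison with vehicle treatment.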

[5] = NCI Yeast Anticancer Drug Screen. Data for the bub3 strain (AID 167); conditions: S. cerevisiae bub3 mutant strain, stronger effect = higher value
How it was run: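 Inhibition values come from growth of compound-treated mutant yeast normalised to vehicle-treated controls.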

[6] = NCI Yeast Anticancer Drug Screen. Data for the mlh1 rad18 strain (AID 175); conditions: S. cerevisiae mlh1 rad18 strain growth inhibition, stronger effect = higher value
How it was run: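 Inhibition values reflect reduced growth of mutant yeast versus vehicle-treated controls following compound exposure; the mutations affect DNA damage repair.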

[7] = at 5.0 µM (retest, dose inferred, filed as 0.5)
[8] = at 50.0 µM (retest, dose inferred, filed as 5.0)

SMILES	growth inhibition [1, 7]	growth inhibition [1, 8]	growth inhibition ([1]; at 50.0 µM)	growth inhibition [2, 7]	growth inhibition [2, 8]	growth inhibition ([2]; at 50.0 µM)	growth inhibition [3, 7]	growth inhibition [3, 8]	growth inhibition ([3]; at 50.0 µM)	growth inhibition [4, 7]	growth inhibition [4, 8]	growth inhibition ([4]; at 50.0 µM)	growth inhibition [5, 7]	growth inhibition [5, 8]	growth inhibition ([5]; at 50.0 µM)	growth inhibition [6, 7]	growth inhibition [6, 8]	growth inhibition ([6]; at 50.0 µM)
CCCCNc1cccc2ncccc12	11%	53%	17.1%	9%	34%	9.85%	14%	58%	21.8%	9%	28%	-3.9%	4%	31%	-4.2%	21%	57%	50%
COc1ccc2c(c1)OC(c1ccccc1O)CC2=O (stereo not given)	0%	-17%	55.9%	-44%	-30%	24.1%	-10%	11%	72.1% (active)	-14%	12%	20.7%	-2%	-9%	55.5%	-70%	-34%	36.5%
Cc1cc(NS(=O)(=O)c2ccc(NCc3c4ccccc4nc4cc(Cl)ccc34)cc2)no1	26%	97% (active)	98.2% (active)	22%	99% (active)	98.5% (active)	27%	99% (active)	98.5% (active)	6%	97% (active)	97.3% (active)	25%	99% (active)	96.2% (active)	9%	97% (active)	98.2% (active)
O=C(CCC(O)(c1ccccc1)c1ccccc1)c1ccccc1	-4%	97% (active)	65.8%	-13%	98% (active)	-11.9%	-11%	98% (active)	13.2%	-89%	99% (active)	-27.2%	-9%	46%	4.9%	-3%	98% (active)	70.5% (active)
COc1ccc(-c2c(-c3ccccc3)c(C)nc3[nH]c(=S)[nH]c(=S)c23)cc1OC	-4%	69%	92.2% (active)	-2%	58%	92.8% (active)	7%	89% (active)	94.4% (active)	7%	81% (active)	93.2% (active)	0%	91% (active)	69.8%	-30%	79% (active)	94.9% (active)
CCCCCCCCCCCCCCCCCCOC(=O)C(N)CCCCN (stereo not given)	2%	98% (active)	98.3% (active)	-3%	97% (active)	98.8% (active)	3%	97% (active)	50.5%	-7%	87% (active)	96.7% (active)	-7%	96% (active)	98.2% (active)	-5%	96% (active)	98.3% (active)
CC(C)NC(=O)OCc1c(CO)c2c(n1C)-c1ccccc1CC2	-5%	96% (active)	95.9% (active)	-4%	96% (active)	98% (active)	50%	96% (active)	97.8% (active)	-10%	95% (active)	96.8% (active)	-3%	96% (active)	98.3% (active)	11%	96% (active)	95.5% (active)
COc1ccccc1C(=O)N(Cc1ccccc1)c1ccc(Cl)c(C(=O)OC(C)C)c1	28%	59%	15.3%	-7%	14%	1.25%	1%	33%	-33.3%	-6%	14%	10.5%	-55%	15%	-8.1%	3%	31%	19.1%
NNc1ccccc1[N+](=O)[O-]	8%	80% (active)	89% (active)	8%	84% (active)	89.2% (active)	-2%	62%	84.6% (active)	24%	82% (active)	77.2% (active)	6%	98% (active)	88.5% (active)	-11%	96% (active)	83.3% (active)
COc1cc(C(=O)[O][Sn]([c]2ccccc2)([c]2ccccc2)[c]2ccccc2)cc(OC)c1OC	100% (active)	99% (active)	98.6% (active)	100% (active)	100% (active)	99.2% (active)	99% (active)	99% (active)	98.5% (active)	99% (active)	99% (active)	89.2% (active)	99% (active)	99% (active)	97% (active)	99% (active)	99% (active)	98.3% (active)
